Assay [1] in a line: qHTS assay to identify small molecule antagonists of the thyroid receptor (TR) signaling pathway - cell viability counter screen (AID 743064). Also: nearly all actives have a fitted effect of over 50% in size. An outline of the steps:
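Viability of T3-stimulated (1 nM final) GH3.TRE-Luc cells is measured by CellTiter-Fluor fluorescence after 23.5 h compound exposure at 37 °C plus 30 min reagent incubation.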

A short description of assay [2]: qHTS assay to identify small molecule antagonists of the thyroid receptor (TR) signaling pathway (AID 743065). Also: nearly all actives have a fitted effect of over 55% in size. In outline: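 GH3.TRE-Luc rat pituitary cells carrying two TR response elements driving luciferase were plated for 4 h, given compound plus 1 nM T3 (final), and incubated 23.5 h at 37 C. ONE-Glo luminescence measured reporter inhibition; CellTiter-Fluor fluorescence tracked cytotoxicity.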

Assay [3] concerns thyroid hormone receptor (rat, GH3 cells). In words: qHTS assay to identify small molecule agonists of the thyroid receptor (TR) signaling pathway (AID 743066; calls by dose curve).
Assay [4] has as its target Estrogen receptor (Homo sapiens) (UniProt P03372). Description: qHTS assay to identify small molecule antagonists of the estrogen receptor alpha (ER-alpha) signaling pathway (AID 743069; active = well fitted curve in the direction sought with a large enough effect in the signal ratio in the repeat runs, not every such curve was filed as active; the % refers to the signal ratio). An outline of the steps:
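Screening used a UAS-driven beta-lactamase reporter integrated into HEK293 cells expressing ER-alpha, stimulated with 17beta-estradiol alongside test compounds over 18 hr at 37C; signal came from LiveBLAzer B/G FRET fluorescence.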

Assay [5] in a line: qHTS assay to identify small molecule antagonists of the estrogen receptor alpha (ER-alpha) signaling pathway - cell viability counter screen (AID 743074; calls by dose curve; also: nearly all actives have a fitted effect of over 45% in size; also: potency is read from the fitted curve at half-maximal effect).
Assay [6] addresses Estrogen receptor (Homo sapiens) (UniProt P03372). Description: qHTS assay to identify small molecule agonists of the estrogen receptor alpha (ER-alpha) signaling pathway (AID 743075; calls by dose curve).
Assay [7] has the same target. Description: qHTS assay to identify small molecule agonists of the estrogen receptor alpha (ER-alpha) signaling pathway using the BG1 cell line (AID 743079). Also: nearly all actives have a fitted effect of over 20% in size. The following applies: BG1Luc4E2 cells, ERE-luciferase agonist, 22 h; activation: at 70.3 µM (top of the series).
Assay [8] in a line: qHTS assay to identify small molecule antagonists of the estrogen receptor alpha (ER-alpha) signaling pathway using the BG1 cell line (AID 743080; calls by dose curve;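 also: BG1 cells stimulated with 17beta-estradiol alongside compound; nearly all actives have a fitted effect of over 25% in size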). The settings on record: BG1Luc4E2 ERE-luciferase antagonist mode, luminescence; activity change, negative = inhibition: at 70.3 µM (top of the series). An outline of the steps:
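Luciferase inhibition measured with ONE-Glo after 30 min at RT in BG1Luc4E2 cells given test compounds and 17beta-estradiol for 21.5 h at 37 C; CellTiter-Fluor viability read in the same wells beforehand.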

A short description of assay [9]: qHTS assay to identify small molecule antagonists of the estrogen receptor alpha (ER-alpha) signaling pathway using the BG1 cell line - cell viability counter screen (AID 743081).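 Also: compound given together with 17beta-estradiol as the ER stimulus; nearly all actives have a fitted effect of over 45% in size.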
For assay [10], the target named is Aromatase (Homo sapiens) (UniProt P11511). In words: qHTS assay to identify aromatase inhibitors (AID 743083). Also: nearly all actives have a fitted effect of over 55% in size.
Sequence of Aromatase (Homo sapiens) (P11511 whole entry, looked up): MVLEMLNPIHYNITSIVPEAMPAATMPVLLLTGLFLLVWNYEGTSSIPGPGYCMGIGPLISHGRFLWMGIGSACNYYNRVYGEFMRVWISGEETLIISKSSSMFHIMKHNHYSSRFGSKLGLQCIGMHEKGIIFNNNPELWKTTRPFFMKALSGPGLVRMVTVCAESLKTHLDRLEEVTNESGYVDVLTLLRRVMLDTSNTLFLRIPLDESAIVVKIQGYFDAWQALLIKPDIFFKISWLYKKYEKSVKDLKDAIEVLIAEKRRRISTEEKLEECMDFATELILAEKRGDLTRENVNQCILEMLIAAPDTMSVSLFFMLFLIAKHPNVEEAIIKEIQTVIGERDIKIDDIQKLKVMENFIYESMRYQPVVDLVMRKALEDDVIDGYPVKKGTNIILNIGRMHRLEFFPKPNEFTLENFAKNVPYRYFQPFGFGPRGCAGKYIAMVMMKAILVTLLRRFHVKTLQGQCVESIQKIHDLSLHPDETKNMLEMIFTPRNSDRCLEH
A short description of assay [11]: qHTS assay to identify aromatase inhibitors - cell viability counter screen (AID 743084).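 Also: cells stimulated with testosterone during compound exposure; nearly all actives have a fitted effect of over 55% in size.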
The target in assay [12] is Aryl hydrocarbon receptor (Homo sapiens) (UniProt P35869). In words: qHTS assay to identify small molecule that activate the aryl hydrocarbon receptor (AhR) signaling pathway (AID 743085).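 Also: HG2L7.5c1 human HepG2 liver cells with stably integrated DRE-driven firefly reporter; nearly all actives have a fitted effect of over 15% in size.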 An outline of the steps: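 A multiplexed format paired cell viability (CellTiter-Fluor fluorescence) with AhR-dependent luciferase output (ONE-Glo luminescence) in the same wells of HepG2 DRE-luc cells after 24 h compound exposure at 37C.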
Sequence of Aryl hydrocarbon receptor (Homo sapiens) (P35869 whole entry, looked up): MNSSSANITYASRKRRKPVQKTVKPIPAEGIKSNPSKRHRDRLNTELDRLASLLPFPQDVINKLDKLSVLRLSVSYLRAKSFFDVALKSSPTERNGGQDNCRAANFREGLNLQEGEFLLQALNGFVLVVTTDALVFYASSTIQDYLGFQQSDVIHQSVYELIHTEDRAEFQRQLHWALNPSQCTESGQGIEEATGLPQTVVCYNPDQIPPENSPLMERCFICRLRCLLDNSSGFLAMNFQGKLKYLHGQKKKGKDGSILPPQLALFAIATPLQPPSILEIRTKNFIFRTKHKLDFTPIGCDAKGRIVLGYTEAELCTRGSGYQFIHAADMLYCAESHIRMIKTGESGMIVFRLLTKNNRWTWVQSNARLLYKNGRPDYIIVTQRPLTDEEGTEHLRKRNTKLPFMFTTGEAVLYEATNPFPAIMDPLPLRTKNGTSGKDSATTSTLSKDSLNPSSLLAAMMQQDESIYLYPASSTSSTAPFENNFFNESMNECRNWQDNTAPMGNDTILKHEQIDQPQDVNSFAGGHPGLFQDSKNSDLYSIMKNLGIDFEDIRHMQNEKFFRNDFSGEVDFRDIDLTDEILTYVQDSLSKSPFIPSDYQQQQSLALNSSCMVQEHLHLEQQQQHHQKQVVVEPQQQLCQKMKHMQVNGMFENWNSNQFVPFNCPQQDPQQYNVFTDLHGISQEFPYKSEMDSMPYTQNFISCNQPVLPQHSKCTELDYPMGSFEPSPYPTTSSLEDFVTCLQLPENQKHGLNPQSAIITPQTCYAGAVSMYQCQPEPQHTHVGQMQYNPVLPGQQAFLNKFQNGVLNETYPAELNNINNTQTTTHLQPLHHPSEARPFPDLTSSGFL

Assay [13] can be described thus: qHTS assay to identify small molecule that activate the aryl hydrocarbon receptor (AhR) signaling pathway - cell viability counter screen (AID 743086).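 Also: HepG2 liver cells carrying the AhR DRE luciferase reporter; nearly all actives have a fitted effect of over 45% in size.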 In outline: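 HepG2-AhR-luc (HG2L7.5c1) cells, 4000/well, were preincubated 5 h at 37C, exposed to compound in qHTS format for 24 hr at 37C, then given CellTiter-Fluor for 30 min; viability was read as fluorescence in the reporter wells.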

The target in assay [14] is Peroxisome proliferator-activated receptor gamma (Homo sapiens) (UniProt P37231). Description: qHTS assay to identify small molecule agonists of the peroxisome proliferator-activated receptor gamma (PPARg) signaling pathway (AID 743094; active = well fitted activation curve with a large enough effect in the signal ratio in the repeat runs, not every such curve was filed as active; the % refers to the signal ratio). In outline: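 HEK293H PPARg-bla cells, 5 h settle at 37C/5% CO2; compound (DMSO) 17 h, 37C; B/G FRET substrate 1 h RT; fluorescence intensity read-out. qHTS format.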
Sequence of Peroxisome proliferator-activated receptor gamma (Homo sapiens) (P37231 whole entry, looked up): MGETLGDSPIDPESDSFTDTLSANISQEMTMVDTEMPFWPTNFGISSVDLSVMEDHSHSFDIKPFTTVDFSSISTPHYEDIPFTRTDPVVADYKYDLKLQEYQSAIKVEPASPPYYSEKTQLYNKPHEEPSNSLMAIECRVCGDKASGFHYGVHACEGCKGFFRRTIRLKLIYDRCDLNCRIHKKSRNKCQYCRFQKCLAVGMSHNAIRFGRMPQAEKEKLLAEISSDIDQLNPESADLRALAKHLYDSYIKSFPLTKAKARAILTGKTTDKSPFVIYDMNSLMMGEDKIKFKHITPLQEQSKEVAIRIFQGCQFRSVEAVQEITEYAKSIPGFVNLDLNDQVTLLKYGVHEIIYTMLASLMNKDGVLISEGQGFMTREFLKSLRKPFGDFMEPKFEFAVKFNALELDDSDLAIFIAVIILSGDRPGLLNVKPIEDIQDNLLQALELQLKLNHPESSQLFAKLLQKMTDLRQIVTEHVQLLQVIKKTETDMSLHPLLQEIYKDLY

Assay [15] shares this target. In words: qHTS assay to identify small molecule antagonists of the peroxisome proliferator-activated receptor gamma (PPARg) signaling pathway (AID 743191; calls by dose curve; also: nearly all actives have a fitted effect of over 30% in size). An outline of the steps: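 GeneBLAzer PPARg UAS-bla HEK293H cells carrying a UAS-driven beta-lactamase reporter were plated at 3000 cells/well, preincubated 5 h at 37C, then given compound for 17 h at 37C; LiveBLAzer B/G FRET substrate was read after 1 h at room temperature.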

Assay [16] can be described thus: qHTS assay to identify small molecule antagonists of the peroxisome proliferator-activated receptor gamma (PPARg) signaling pathway - cell viability counter screen (AID 743194). Also: nearly all actives have a fitted effect of over 55% in size. An outline of the steps:
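PPARg-UAS-bla HEK293H cells were plated, rested 5 h at 37 C, then treated with compounds plus rosiglitazone (50 nM final) for 17 h at 37 C; viability was then read by CellTiter-Glo luminescence after 30 min at room temperature.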

The nature of assay [17]: qHTS assay for small molecule agonists of the antioxidant response element (ARE) signaling pathway - cell viability counter screen (AID 743203; calls by dose curve; also: nearly all actives have a fitted effect of over 55% in size). An outline of the steps:
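Luminescence read-out (CellTiter-Glo, 30 min at room temperature) measured cell viability in the same wells as the ARE beta-lactamase reporter. HepG2 ARE-bla cells were treated with compounds for 16 hrs at 37C/5% CO2.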

Assay [18] in a line: qHTS assay for small molecule activators of the heat shock response signaling pathway - cell viability counter screen (AID 743209). Also: nearly all actives have a fitted effect of over 50% in size. An outline of the steps: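 HSE-bla HeLa; 1500 cells/well; overnight 37 C, 5% CO2; compound 5 h 37 C; LiveBLAzer B/G substrate 2.5 h RT; CellTiter-Glo 30 min RT; luminescence.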
The nature of assay [19]: qHTS assay for small molecule activators of the heat shock response signaling pathway (AID 743210; active = well fitted activation curve with a large enough effect in the signal ratio in the repeat runs, with a control signal flat, not every such curve was filed as active; the % refers to the signal ratio;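 also: HeLa cells with beta-lactamase reporter driven by heat shock elements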). An outline of the steps: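 Activation of heat shock element-controlled beta-lactamase expression is measured in HeLa cells by LiveBLAzer FRET fluorescence, with compound exposure lasting 5 h at 37 C and substrate loading 2.5 h at room temperature.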
A short description of assay [20]: qHTS assay for small molecule agonists of the antioxidant response element (ARE) signaling pathway (AID 743202; active = well fitted activation curve with a large enough effect in the signal ratio in the repeat runs, not every such curve was filed as active; the % refers to the signal ratio). An outline of the steps:
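Steps: seed ARE-bla HepG2 cells (2,000/well); incubate 5 h at 37 C; add compounds by pin tool; incubate 16 h at 37 C; add FRET substrate; read fluorescence after 2 h at RT.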

Inconclusive results are not listed. Active and inactive are the calls of the source. Unless noted, calls follow the shape of the dose curve; as a rule, active = well fitted curve in the direction sought with a large enough effect in the repeat runs; inconclusive = weak or mixed curves; inactive = no such curve, though single readings can be large; an effect the other way counts as inactive or inconclusive.

Sequence of Estrogen receptor (Homo sapiens) (P03372 whole entry, looked up): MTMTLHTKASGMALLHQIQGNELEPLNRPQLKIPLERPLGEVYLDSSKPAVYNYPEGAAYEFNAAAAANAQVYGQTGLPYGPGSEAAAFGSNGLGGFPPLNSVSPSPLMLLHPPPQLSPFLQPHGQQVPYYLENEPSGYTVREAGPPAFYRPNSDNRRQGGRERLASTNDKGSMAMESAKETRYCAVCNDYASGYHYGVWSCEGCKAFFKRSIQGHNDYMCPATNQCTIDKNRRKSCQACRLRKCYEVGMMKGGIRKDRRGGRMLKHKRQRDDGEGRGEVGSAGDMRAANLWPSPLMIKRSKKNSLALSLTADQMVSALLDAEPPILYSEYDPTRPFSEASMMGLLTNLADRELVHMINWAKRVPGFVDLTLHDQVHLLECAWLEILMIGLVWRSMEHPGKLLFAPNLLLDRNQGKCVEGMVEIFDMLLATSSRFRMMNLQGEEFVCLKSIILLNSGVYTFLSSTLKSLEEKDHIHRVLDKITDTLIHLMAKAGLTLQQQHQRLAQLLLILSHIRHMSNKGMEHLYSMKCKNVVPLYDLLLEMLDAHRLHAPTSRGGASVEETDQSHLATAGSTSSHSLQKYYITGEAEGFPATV

As to `C(=C/c1ccccc1)/c1ccccc1`, the Potency result in assay [1], in assay [2], in assay [3], in assay [4], in assay [5] and in assay [6] was “inactive” in each case. Further, the Potency result in assay [7], in assay [8], in assay [9], in [10], in [11] and in assay [12] was “inactive” throughout. Also, the Potency entry in assay [13], in assay [14], in [15], in assay [16], in assay [17] and in assay [18] was “inactive” each time. In addition, the Potency result in assay [19] is “inactive”.

In the case of `O=C(O)CCCCCCC(=O)O`, the Potency result in assay [1], in assay [2], in assay [3], in [5], in [9] and in assay [10] was “inactive” each time. In addition, the Potency entry in assay [11], in [12], in assay [13], in [14], in assay [15] and in assay [16] was “inactive” throughout. Also, the Potency result in [20], in assay [17], in [18] and in assay [19] was “inactive” each time.

Consider `Nc1ncnc2c1ncn2[C@@H]1O[C@H](COP(=O)(O)O)[C@@H](O)[C@H]1O`, for which the Potency entry in assay [1], in assay [2], in assay [3], in assay [9], in assay [10] and in assay [11] was “inactive” each time. Further, the Potency result in [12], in [13], in assay [14], in assay [15], in assay [16] and in [20] was “inactive” in each case. In addition, the Potency result in assay [17], in assay [18] and in [19] was “inactive” each time. For the same molecule, the Potency in [5] is 21.3 µM (active).

Take `O=C(O)c1cccc(Cl)n1`: the Potency entry in [1], in [2], in assay [3], in assay [4], in assay [5] and in assay [6] was “inactive” in each case. Besides, the Potency result in assay [7], in assay [8], in assay [9], in assay [10], in [11] and in [12] was “inactive” throughout. The Potency entry in assay [13], in assay [14], in assay [16] and in assay [17] was “inactive” each time.

`Cc1ccc2ccc3cccc4ccc1c2c34`: the Potency entry in assay [1], in [2], in [3], in [6], in assay [7] and in assay [8] was “inactive” each time. Moreover, the Potency result in [9], in [10], in assay [11], in [12], in [13] and in assay [14] was “inactive” in each case. Also, the Potency result in assay [15], in assay [16], in [20], in assay [17], in [18] and in assay [19] was “inactive” each time.

As to `CCCC(CC)CCCCCCCN` (stereo unspecified), the Potency entry in assay [1], in assay [2], in assay [3], in assay [4], in assay [5] and in assay [6] was “inactive” in each case. Besides, the Potency result in assay [7], in assay [8], in [9], in assay [10], in assay [11] and in assay [12] was “inactive” throughout. In addition, the Potency result in assay [13], in [14], in assay [20] and in [18] was “inactive” in each case.

Values taken from PubChem BioAssay (Tox21).
